Test results reported in paper PMC4336329 (PLoS ONE, 2015).
Hit rate of the full screen: of about 310,000 compounds, about 14,000 (4.5%) showed an effect of 50% or more. The effect is printed as a negative number. The sample holds strong results, similar compounds and a random draw of the others, so the mix is not that of the screen.

The compounds below were run against human ether-à-go-go-related gene (hERG) potassium channel (human, UniProt Q12809) (assay: primary screen, population patch clamp on CHO cells stably expressing hERG; higher = less effect of the substance).
Sequence of human ether-à-go-go-related gene (hERG) potassium channel (Q12809 whole entry, looked up): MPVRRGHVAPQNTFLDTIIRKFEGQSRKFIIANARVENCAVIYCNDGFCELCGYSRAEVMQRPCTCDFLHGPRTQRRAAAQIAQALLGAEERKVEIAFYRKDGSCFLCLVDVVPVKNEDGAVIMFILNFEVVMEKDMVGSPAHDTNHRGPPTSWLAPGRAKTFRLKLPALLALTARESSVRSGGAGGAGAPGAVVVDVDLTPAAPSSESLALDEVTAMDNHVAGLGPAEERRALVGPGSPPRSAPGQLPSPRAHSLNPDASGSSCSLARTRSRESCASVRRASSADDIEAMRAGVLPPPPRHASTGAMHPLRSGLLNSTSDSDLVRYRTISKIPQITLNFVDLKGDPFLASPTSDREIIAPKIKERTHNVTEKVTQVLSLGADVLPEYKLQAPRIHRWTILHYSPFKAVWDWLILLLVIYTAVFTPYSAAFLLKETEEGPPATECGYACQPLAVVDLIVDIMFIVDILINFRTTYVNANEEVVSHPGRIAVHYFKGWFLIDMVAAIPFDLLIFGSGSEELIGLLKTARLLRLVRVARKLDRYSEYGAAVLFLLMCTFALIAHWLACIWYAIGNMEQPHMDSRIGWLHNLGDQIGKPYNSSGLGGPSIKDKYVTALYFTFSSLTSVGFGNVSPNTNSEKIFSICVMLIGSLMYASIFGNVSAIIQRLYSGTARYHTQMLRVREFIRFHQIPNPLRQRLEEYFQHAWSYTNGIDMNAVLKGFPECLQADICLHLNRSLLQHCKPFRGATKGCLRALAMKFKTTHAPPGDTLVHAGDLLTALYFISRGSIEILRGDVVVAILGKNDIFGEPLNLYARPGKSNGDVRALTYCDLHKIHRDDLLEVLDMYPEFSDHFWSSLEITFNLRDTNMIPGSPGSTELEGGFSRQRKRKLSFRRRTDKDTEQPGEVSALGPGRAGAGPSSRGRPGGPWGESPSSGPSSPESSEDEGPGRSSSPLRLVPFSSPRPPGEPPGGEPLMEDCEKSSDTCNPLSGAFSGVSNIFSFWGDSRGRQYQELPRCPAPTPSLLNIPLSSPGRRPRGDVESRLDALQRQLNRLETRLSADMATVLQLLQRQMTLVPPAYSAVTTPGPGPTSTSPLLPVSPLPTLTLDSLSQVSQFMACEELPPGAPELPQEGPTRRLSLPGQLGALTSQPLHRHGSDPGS
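Note: peak tail current of the secondary pulse compared with the same well before compound.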

SMILES	hERG current change (%, negative = inhibition) at 10uM [%]
C/C=C/c1ccc(OCC(=O)Nc2ccc(C(N)=O)cc2)c(OC)c1	7.23
COc1ccc(NC(=O)c2cc([N+](=O)[O-])ccc2N2CCNCC2)cc1	-44.5
O=C(CCCOc1ccccc1)Nc1cccc(C(=O)O)c1	12.6
Cc1cc(-c2ccc(N3CCOCC3)cc2)nc2ccccc12.Cl	3.53
COc1ccc(-n2c(/C=C/c3ccc(O)cc3)nc3ccccc3c2=O)cc1	-21.6
CN1CCN(C(=O)C2(NC(=O)NCc3ccccc3)CCCCC2)CC1	13.2
O=S(=O)(Nc1ccc2c(c1)OCCO2)c1cnc[nH]1	7.8
COc1ccc(NC(C)=O)cc1S(=O)(=O)N1CCN(C/C=C/c2ccccc2)CC1	-69.3
O=C(/C=C/c1cccc([N+](=O)[O-])c1)N1CCN(c2ccccn2)CC1	-41.2
CC1CCN(CCCNC(=O)c2nn(C)c3c2CS(=O)(=O)c2ccccc2-3)CC1	-23.6
CCOc1cccc2cc(C(=O)N3CCOCC3)c(=O)oc12	14.6
COc1ccc(N2CCN(C(=O)c3oc4ccccc4c3NC(=O)CCc3cc(OC)no3)CC2)cc1	-10.4
COc1cc(/C=N/n2nnnc2N)cc(OC)c1OC	-0.774
N#Cc1cccnc1N1CCN(C(=O)c2ccc3c(c2)S(=O)(=O)c2ccccc2C3=O)CC1	-22.7
COc1cccc(NC(=O)CCC(=O)Nc2ccc3nc(N4CCOCC4)cc(C)c3c2)c1	23.4
COCCCNC(=O)CCNS(=O)(=O)c1ccc(C)cc1	-1.45
CCOC(=O)C1(C(F)(F)F)N=C(N(C)C)OC(N(C)C)=N1	5.29
CC1CCCCN1S(=O)(=O)c1ccc2[nH]c(=O)cc(C(=O)NCCCN3CCCCCC3)c2c1 (centres unmarked)	17
COc1ccc(Nc2nc(-c3cc4cccc(OC)c4oc3=O)cs2)cc1	11.6
CCOC(=O)c1c(NC(=O)CSc2nnc(C)s2)sc2c1CCC(C)C2 (centres unmarked)	21.5
CCN1CCCC1CNCC(O)COc1ccc(C(C)(C)C)cc1C.O=C(O)C(=O)O (centres unmarked)	-54.4
COc1ccc(NC(=S)N(Cc2ccc(Cl)cc2)Cc2ccc(C(=O)O)cc2)cc1Cl	-3.51
Cc1cc(C(=O)NNC(=S)Nc2cccc(C(F)(F)F)c2)nn1C	30.1
O=C(O)c1ccc(/C=N/NC(=O)C2CC2(c2ccccc2)c2ccccc2)cc1 (centres unmarked)	17.9
COc1cccc(N2CCN(C(=O)c3cc4c(OC)c(OC)c(OC)cc4[nH]3)CC2)c1	9.11
CCCCc1ccc(NC(=O)C(=O)NCCN2CCN(Cc3ccc([N+](=O)[O-])cc3)CC2)cc1	-66.7

SMILES	hERG current change (%, negative = inhibition) at 10uM [%]
Cc1ccc(/C=C(\NC(=O)c2ccccc2)C(=O)NC2CCN(Cc3ccccc3)CC2)o1	-55.5
COc1ccc(C(=O)CN2CCN(CCN3C(=O)c4cccc5cccc(c45)C3=O)CC2)cc1	-26.5
Cn1cnc2cc(NCc3ccccc3O)ccc21	6.3
CC(C)(C)c1ccc(C(=O)NCc2ccc(Cl)cc2)cc1	12.6
COC(=O)c1cc(C(=O)N2CCN(c3ncccn3)CC2)cc([N+](=O)[O-])c1	-5.19
O=C(CCCn1c(SCc2ccccc2F)nc2ccccc2c1=O)NCC1CCCO1 (centres unmarked)	-14
CCOC(=O)CN1CC23C=CC(O2)C(C(=O)Nc2ccc(C(C)=O)cc2)C3C1=O (centres unmarked)	4.98
O=C(CN1N=C(c2ccccc2)CCC1=O)NCCN1CCc2ccccc2C1	-15.7
COCCNC(=S)N1CCC(C(=O)c2ccc3c(c2)OCCO3)CC1	32.7
CCOc1ccccc1OCCOCCN1CCN(Cc2ccccc2)CC1.O=C(O)C(=O)O	-48.5
O=C(O)c1cccc(Cn2c(Cl)c(/C=N/NC(=O)c3ccco3)sc2=O)c1	38.3
N=c1c(C(=O)NC2CCCCC2)cc2c(=O)n3ccccc3nc2n1CC1CCCO1 (centres unmarked)	-74.9
CC(=O)Nc1ccc(S(=O)(=O)N(C)c2ccc(O)cc2)cc1	2.53
CCc1ccc(CN2CCCC(CNC(=O)c3cc(OC)cc(OC)c3)C2)cc1 (centres unmarked)	-69.9
CC(=O)c1ccc(N=Nc2c(C)[nH]n(-c3ccccc3)c2=O)cc1	8.59
CCN(CC)c1ccc(NC(=O)c2cnc3ccccn3c2=O)c(C)c1	4.51
NNc1nc2sc3c(c2c(=O)[nH]1)CCc1ccccc1-3	7.46
CCn1cc(C(=O)NCCC(C)C)c(=O)c2cc(S(=O)(=O)N3CCCCC3)ccc21	-7.53
O=C(c1ccc(F)cc1)N1CCN(C(=O)c2ccc([N+](=O)[O-])cc2)CC1	-63.2
O=C1N=C(N2CCN(c3cccc4ccccc34)CC2)S/C1=C/c1cccs1	11.9
O=C(Nc1ccc(Cl)c(C(F)(F)F)c1)C(=O)N1CCCCC1	-1.61
O=C(O)c1cccc(CSc2nc(-c3ccc(Cl)cc3)cc(C(F)(F)F)n2)c1	-0.199
O=C(NCc1cccs1)c1cc(-c2ccccc2)nn1CC1CC(c2cccc([N+](=O)[O-])c2)=NO1 (centres unmarked)	-66.9
C=C(C)c1cccc(C(C)(C)NC(=O)NC2CN3CCC2CC3)c1 (centres unmarked)	1.14
CS(=O)(=O)N(CC(=O)Nc1ccc(F)cc1)C1CCCCC1	12.6
COc1ccc(NC(=S)NC(NC(=O)CCl)C(Cl)(Cl)Cl)c([N+](=O)[O-])c1 (centres unmarked)	17.2

SMILES	hERG current change (%, negative = inhibition) at 10uM [%]
CCOc1ccc(CN(C)CC(=O)c2c(N)n(Cc3ccccc3)c(=O)n(CC)c2=O)cc1OC	-75.5
COc1ccccc1NC(=O)CSc1nnc(Cc2cccs2)n1C	5.99
Brc1ccc(CN2C3=NCCCN3c3ccccc32)cc1.Cl	-74.2
COc1ccc(-c2nc3c(s2)CN(S(C)(=O)=O)CC3)cc1OC	15.2
Cc1ccc(-c2noc(C3CCCN(C(=O)c4cccc([N+](=O)[O-])c4)C3)n2)o1 (centres unmarked)	-65
COc1ccc2cc(CCNC(=O)c3ccco3)c(=O)[nH]c2c1	-2.81
O=C(CSc1nc2ccccc2s1)N1CCN(C(=O)c2ccco2)CC1	-41.3
CC1CCCCN1S(=O)(=O)c1ccc(C(=O)Nc2nnc(-c3ccco3)o2)cc1 (centres unmarked)	-2.35
CC(C)Cc1nnc(NC(=O)CCC(=O)N2CCN(c3ccc(Cl)cc3)CC2)s1	-3.51
O=C(c1sc2ccccc2c1Cl)N1CCN(c2ccc(F)cc2)CC1	-3.54
C=CCn1cc(C(=O)NCc2ccco2)c(=O)c2cc(S(=O)(=O)N3CCCCCC3)ccc21	-36.4
COc1ccc(CCNC(=O)Cn2nnc3ccccc3c2=O)cc1	9.17
CC1CC(C)CN(C(=O)CCc2ccccc2)C1 (centres unmarked)	-2.16
c1ccc(-c2nc(N3CCN(c4ccccc4)CC3)nc(-n3ccnc3)n2)cc1	-2.66
CCOC(=O)CSC1=N/C(=C\c2ccc(OC)c(OC)c2)C(=O)N1C	-69.7
COC(=O)CCCC(=O)N(C)CC1CCCN(CCc2ccccc2C)C1 (centres unmarked)	-53.6
NC(N)=NS(=O)(=O)c1ccc(N/C=C/C(=O)c2ccc(Cl)c(Cl)c2)cc1	17.3
O=S(=O)(c1ccccc1)N(CC(O)Cn1c2ccccc2c2ccccc21)c1ccccc1 (centres unmarked)	14.9
Cc1c(Cl)c([N+](=O)[O-])nn1CC(=O)N1CCN(Cc2ccccc2)CC1	-71
O=C(CC(Cc1ccccc1)C(=O)O)Nc1ccc(F)cc1 (centres unmarked)	10.4
O=C(CSCc1cccc(Br)c1)NC1CC1	-6.25
COc1ccc(Cc2nnc(Nc3ccccc3)s2)cc1Br	13.9
CC1CN(c2nc3ccccn3c(=O)c2/C=C(\C#N)C(N)=O)CC(C)O1 (centres unmarked)	21.1
CC(CNC(=O)c1ccc(OC2CCN(Cc3ccccn3)CC2)cc1)c1ccccc1 (centres unmarked)	-76.5
CCOc1ccccc1CNC(=O)C1CCCN(c2ncnc3c2nc2n3CCCCC2)C1 (centres unmarked)	-51.6
Cc1ccc(-n2ncc3c2CC(C)(C)CC3NC(=O)CCCN2CCCC2=O)cc1 (centres unmarked)	-1.21

SMILES	hERG current change (%, negative = inhibition) at 10uM [%]
Fc1ccc(CN2CCN(c3ncnc4scc(-c5ccc(F)cc5)c34)CC2)cc1	5.9
Nn1c(SCC(=O)NC2CCS(=O)(=O)C2)nnc1-c1cccs1 (centres unmarked)	16.7
Cc1ccc(S(=O)(=O)NCC(=O)N/N=C/c2ccc(Cl)cc2)cc1	-3.55
CC(C)CCN1CCC(n2nccc2NC(=O)c2ccc3c(c2)OCO3)CC1	-5.16
CCOc1ccc(C(=O)Nc2ccccc2N2CCN(C(=O)c3ccccc3)CC2)cc1[N+](=O)[O-]	-83.3
O=C(NCc1ccc2c(c1)OCO2)c1ccc(CSCc2cccc(Cl)c2)o1	-11.1
O=C(c1sc2ccccc2c1Cl)N1CCN(c2ccccc2F)CC1	-1.51
COCCN=c1scc(-c2cccs2)n1/N=C/c1ccc(O)c(O)c1O	6.24
CC(C)C(NC(=O)c1ccccc1F)C(=O)OCC(=O)c1ccc(F)cc1 (centres unmarked)	-9.49
COC(=O)C1=C(N)Oc2cc(C)n(CCCn3ccnc3)c(=O)c2C1c1cccc(Cl)c1 (centres unmarked)	-69.7
O=C(NC1CCN(C(=O)Nc2ccccc2Cl)CC1)c1ccccc1	4.22
CCN(CC)S(=O)(=O)c1ccc(OC)c(NC(=O)Cn2cnc3c2c(=O)n(C)c(=O)n3C)c1	-41.3
COc1cccc(NC(=O)CSc2nc3ccccc3c(=O)n2CCCC(=O)N2CCCC2)c1	-67.3
Cc1cc(CN(C)C(=O)c2ccc(OC3CCN(CCc4ccccc4)CC3)cc2)on1	-74.1
COc1cccc(N2CCN(Cc3nc(N)nc(Nc4ccccc4)n3)CC2)c1	-68
CCc1nc(C#N)c(N2CCOCC2)o1	2.54
CCN(CC)CCn1c(=S)[nH]c2cc3c(cc2c1=O)OCO3	-24.2
COc1ccc(/C=C/C(=O)O)cc1S(=O)(=O)NCC1CCCO1 (centres unmarked)	14.1
CCN1CCN(c2nc(Nc3ccc(OC)cc3)nc(N)c2[N+](=O)[O-])CC1	-32.2
O=C(NC1CCN(Cc2ccccc2)CC1)C1CCN(S(=O)(=O)c2cccc([N+](=O)[O-])c2)CC1	-8.03
O=C1CCN(S(=O)(=O)c2cc(C(F)(F)F)ccc2Cl)CC1	-1.34
O=c1cccc(-c2ccccc2)[nH]1	-2.53
Cc1[nH]c2ccc(Br)cc2c(=O)c1CN1CCCCCC1	-64.3
CCN(CC(=O)Nc1ccc(NC(C)=O)cc1)C(=O)Cc1cccc2ccccc12	4.98
COC(=O)c1ccccc1C(=O)N(Cc1cccnc1)CC1CCCN(C2CCCCC2)C1 (centres unmarked)	-40
Cc1nnc(NC(=O)/C=C/c2ccco2)s1	26.3
